About 83,000 compounds went through this panel and 20% of them were active in at least one assay; those are over-represented in the sample as a whole.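 Cells were grown in 96-well plates and exposed to the test compound at a single concentration for 48 hours; results are reported as percent growth, with values below 10 considered active.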 Activity calls are given as the source filed them.

The first test concerns NCI-H23 lung. As to the kind of experiment: NCI-60 one-dose screen, 48 h (100 = growth as untreated, 0 = no growth, -100 = all killed). The following applies: 10 µM unless noted.
Turning to `N=C(N)c1ccc(-c2cc(Cl)cc(Cl)c2)cn1`, the growth is 97.6% (inactive).

`COc1cc(-c2nn(-c3cccc(NC(=O)c4cccc(C(F)(F)F)c4)c3)cc2-c2ccncc2)ccc1Cl`: the growth was 24.7% (inactive).

On to `CN(C)c1oc(C2OC2c2ccccc2)nc1C#N` (stereo not drawn), for which the growth was 95.2% (inactive).

With `O=C(NNC(=O)N1c2ccccc2C=Cc2ccccc21)c1ccccc1`, the growth was 101% (inactive).

Turning to `Cc1ccc(N2CCN(C(C)C(N)=O)CC2)cc1` (stereo not drawn), the growth was 104% (inactive).

As to `C=C(C)[C@@H]1C[C@H](O)Cc2cc(F)ccc2N1`, the growth is 96.9% (inactive).

Consider `c1ccc(-c2nnc(-c3ccccn3)s2)nc1`, for which the growth was 79.6% (inactive).

As to `C=C1CCC2C(C)(CO)C(O)CCC2(C)C1C/C=C1/C(=O)OCC1Oc1ccccc1C` (stereo not drawn), the growth was 94% (inactive).

Turning to `Cc1ccc(S(=O)(=O)C2=C3C(=C(c4ccccc4)c4ccccc43)CN(S(=O)(=O)c3ccc(C)cc3)C2)cc1`, the growth is 47.1% (inactive).

Turning to `COc1cc(C(=O)/C=C/c2c(C)n([O-])c3ccc(C(F)(F)F)cc3[n+]2=O)cc(OC)c1OC`, the growth was 98.2% (inactive).

Turning to `COc1ccc(C(=O)n2nc(/C=C/c3ccc(O)c(OC)c3)cc2/C=C/c2ccc(O)c(OC)c2)cc1`, the growth is 7.96% (active).

For `COc1cc(/C=N\NC(=O)CN2CCN(c3cc4c(cc3F)c(=O)c(C(=O)N/N=C/c3cc(OC)c(OC)c(OC)c3)cn4C3CC3)CC2)cc(OC)c1OC`, the growth was -36.4% (active).

Turning to `CCCCCCN1CSC(=S)N(CCCCCC)C1`, the growth was 83.6% (inactive).

For the compound `Cc1csc(NC(c2ccc(Br)cc2)c2c(C)nc3ccccn23)n1` (stereo not drawn), the growth was 84% (inactive).

Consider `Fc1ccc(Nc2nc(NCCNc3ccnc4cc(Cl)ccc34)nc(N3CCOCC3)n2)cc1`, for which the growth is 93% (inactive).

For the compound `Cc1ccc(-c2nc(C#N)c(S(=O)(=O)n3nc(-c4ccccc4)cc3N)o2)cc1`, the growth was 97.4% (inactive).

On to `CCOC(=O)c1ccc2c(c1)c1c(C)c3cccnc3c(C)c1n2C`, for which the growth is 56.7% (inactive).

Regarding `COc1ccc(-c2nc(SCCC(C)C)nc(Nc3ccc(F)c(Cl)c3)c2C#N)cc1`, the growth is 90.2% (inactive).

Take `N[C@@H]1CCN(C(=O)c2cc3cc(Cl)c(F)c(F)c3[nH]2)C1`: the growth is 92.8% (inactive).

`CC(C)(C)c1[nH]nc2c1C(c1cc3ccccc3[nH]c1=O)Nc1cc(C(=O)Nc3ccc(Cl)cc3)ccc1N2` (stereo not drawn): the growth was 78.9% (inactive).

For the compound `Cc1ccc(S(=O)(=O)NCCNc2nccc(-c3c(-c4cccc(N)c4)nc4sccn34)n2)cc1`, the growth is 91.7% (inactive).

As to `CN(C)c1ncnc2c1ccn2C1OC(CO)C(O)C1O` (stereo not drawn), the growth was 54.5% (inactive).

Consider `C/C(=C\c1ccc(OCC(=O)O)c(Cl)c1Cl)[N+](=O)[O-]`, for which the growth is 93.2% (inactive).

In the case of `COc1ccc(/C=C/c2c(C(C)=O)c(C)nc3ccccc23)cc1`, the growth is 60.9% (inactive).

`COc1ccc(Nc2nn3c(C)cc(C)nc3c2C(=O)Nc2ccc(C)cc2)c(OC)c1`: the growth was 92.7% (inactive).

`Cc1[nH]c2ccc(F)cc2c1CCNC(=O)C1CCN(C(=O)c2ccccc2)C1` (stereo not drawn): the growth was 88.6% [25 µM] (inactive).

Take `N#Cc1c(Nc2ccccc2)nc2n(c1=O)-c1ccccc1Sc1ccccc1-2`: the growth is 88.5% (inactive).

As to `C=C1CC2(OC1=O)C(=O)N(CCCN1C(=O)C3(CC(=C)C(=O)O3)c3ccccc31)c1ccccc12` (stereo not drawn), the growth was 57.6% (inactive).

Turning to `C=C(C)[C@@H]1CC[C@]2(C(=O)O)CC[C@]3(C)[C@H](CC[C@@H]4[C@@]5(C)C[C@@H](CC#Cc6ccc(C(F)(F)F)cc6)[C@H](O)C(C)(C)[C@@H]5CC[C@]43C)[C@@H]12`, the growth is 2.55% (active).

`CCCCCCCCC(C)OC(=O)c1nn(C(C)=O)c2ccccc12` (stereo not drawn): the growth is 89.3% (inactive).

As for `Oc1ccc2cc(Br)ccc2c1-c1c(O)ccc2cc(Br)ccc12`, the growth was 55.4% (inactive).

Turning to `COc1ccc(-c2cn(-c3cccc(C(=O)/C=C/c4cc(OC)c(OC)c(OC)c4)c3)c(=O)[nH]2)cc1OC`, the growth is 93.9% (inactive).

Turning to `N/C(=N\C(N)=N\c1nc2ccccc2s1)c1cccc(Br)c1`, the growth is 77% (inactive).

On to `c1cc2[nH]ncc2cc1-c1nc2ccc3[nH]ncc3c2c2c1CCC2`, for which the growth is 70.2% (inactive).

As to `O=C(Nc1ccc(Cl)c(Cl)c1)NS(=O)(=O)c1cnccc1Oc1ccc(F)cc1`, the growth was 39.3% (inactive).

As to `Cc1ccc(C(=O)NCCCNc2nccc(-n3ccc4cccnc43)n2)cc1`, the growth is 102% (inactive).

On to `CC(C)(C)n1cc(-c2ccnc(NCCCNS(=O)(=O)c3ccccc3)c2)c(-c2cccc(O)c2)n1`, for which the growth is 72.8% (inactive).

On to `COc1ccc(C(=O)c2cc(OC)c(OC)c(OC)c2OC)cc1O`, for which the growth was 44.2% (inactive).

Consider `C=C1C(=O)O[C@@H]2[C@@H]3O[C@@](C)(CC/C=C(\C)CCC[C@@H]2C)[C@H](O)C[C@@H]13`, for which the growth is 81.6% (inactive).

Another test relates to NCI-H226 lung. The test is described as above. The following applies: 10 µM unless noted.
As for `N=C(N)c1ccc(-c2cc(Cl)cc(Cl)c2)cn1`, the growth is 82.4% (inactive).

Regarding `COc1cc(-c2nn(-c3cccc(NC(=O)c4cccc(C(F)(F)F)c4)c3)cc2-c2ccncc2)ccc1Cl`, the growth is 36.2% (inactive).

On to `CN(C)c1oc(C2OC2c2ccccc2)nc1C#N` (stereo not drawn), for which the growth was 80.7% (inactive).

With `O=C(NNC(=O)N1c2ccccc2C=Cc2ccccc21)c1ccccc1`, the growth was 113% (inactive).

For the compound `Cc1ccc(N2CCN(C(C)C(N)=O)CC2)cc1` (stereo not drawn), the growth was 109% (inactive).

For the compound `C=C(C)[C@@H]1C[C@H](O)Cc2cc(F)ccc2N1`, the growth was 95.6% (inactive).

For `c1ccc(-c2nnc(-c3ccccn3)s2)nc1`, the growth was 96.8% (inactive).

For the compound `C=C1CCC2C(C)(CO)C(O)CCC2(C)C1C/C=C1/C(=O)OCC1Oc1ccccc1C` (stereo not drawn), the growth is 80% (inactive).

Consider `Cc1ccc(S(=O)(=O)C2=C3C(=C(c4ccccc4)c4ccccc43)CN(S(=O)(=O)c3ccc(C)cc3)C2)cc1`, for which the growth was 79.1% (inactive).

Regarding `COc1cc(C(=O)/C=C/c2c(C)n([O-])c3ccc(C(F)(F)F)cc3[n+]2=O)cc(OC)c1OC`, the growth is 81.6% (inactive).

Take `COc1ccc(C(=O)n2nc(/C=C/c3ccc(O)c(OC)c3)cc2/C=C/c2ccc(O)c(OC)c2)cc1`: the growth is 13% (inactive).

As to `COc1cc(/C=N\NC(=O)CN2CCN(c3cc4c(cc3F)c(=O)c(C(=O)N/N=C/c3cc(OC)c(OC)c(OC)c3)cn4C3CC3)CC2)cc(OC)c1OC`, the growth is -64.7% (active).

Consider `CCCCCCN1CSC(=S)N(CCCCCC)C1`, for which the growth is 92.3% (inactive).

Take `Cc1csc(NC(c2ccc(Br)cc2)c2c(C)nc3ccccn23)n1` (stereo not drawn): the growth is 81.6% (inactive).

Regarding `Fc1ccc(Nc2nc(NCCNc3ccnc4cc(Cl)ccc34)nc(N3CCOCC3)n2)cc1`, the growth was 94.8% (inactive).

With `Cc1ccc(-c2nc(C#N)c(S(=O)(=O)n3nc(-c4ccccc4)cc3N)o2)cc1`, the growth is 78.3% (inactive).

`CCOC(=O)c1ccc2c(c1)c1c(C)c3cccnc3c(C)c1n2C`: the growth was 53.1% (inactive).

Regarding `COc1ccc(-c2nc(SCCC(C)C)nc(Nc3ccc(F)c(Cl)c3)c2C#N)cc1`, the growth was 65.8% (inactive).

With `N[C@@H]1CCN(C(=O)c2cc3cc(Cl)c(F)c(F)c3[nH]2)C1`, the growth is 75% (inactive).

With `CC(C)(C)c1[nH]nc2c1C(c1cc3ccccc3[nH]c1=O)Nc1cc(C(=O)Nc3ccc(Cl)cc3)ccc1N2` (stereo not drawn), the growth was 105% (inactive).

As for `Cc1ccc(S(=O)(=O)NCCNc2nccc(-c3c(-c4cccc(N)c4)nc4sccn34)n2)cc1`, the growth was 79.6% (inactive).

As for `CN(C)c1ncnc2c1ccn2C1OC(CO)C(O)C1O` (stereo not drawn), the growth is 72.7% (inactive).

As for `C/C(=C\c1ccc(OCC(=O)O)c(Cl)c1Cl)[N+](=O)[O-]`, the growth was 110% (inactive).

`COc1ccc(/C=C/c2c(C(C)=O)c(C)nc3ccccc23)cc1`: the growth was 92.6% (inactive).

As for `COc1ccc(Nc2nn3c(C)cc(C)nc3c2C(=O)Nc2ccc(C)cc2)c(OC)c1`, the growth is 101% (inactive).

Consider `Cc1[nH]c2ccc(F)cc2c1CCNC(=O)C1CCN(C(=O)c2ccccc2)C1` (stereo not drawn), for which the growth is 90.2% [25 µM] (inactive).

On to `N#Cc1c(Nc2ccccc2)nc2n(c1=O)-c1ccccc1Sc1ccccc1-2`, for which the growth was 84.4% (inactive).

Regarding `C=C1CC2(OC1=O)C(=O)N(CCCN1C(=O)C3(CC(=C)C(=O)O3)c3ccccc31)c1ccccc12` (stereo not drawn), the growth was 78.7% (inactive).

For the compound `C=C(C)[C@@H]1CC[C@]2(C(=O)O)CC[C@]3(C)[C@H](CC[C@@H]4[C@@]5(C)C[C@@H](CC#Cc6ccc(C(F)(F)F)cc6)[C@H](O)C(C)(C)[C@@H]5CC[C@]43C)[C@@H]12`, the growth was 3.81% (active).

For `CCCCCCCCC(C)OC(=O)c1nn(C(C)=O)c2ccccc12` (stereo not drawn), the growth is 105% (inactive).

`Oc1ccc2cc(Br)ccc2c1-c1c(O)ccc2cc(Br)ccc12`: the growth is 81.6% (inactive).

On to `COc1ccc(-c2cn(-c3cccc(C(=O)/C=C/c4cc(OC)c(OC)c(OC)c4)c3)c(=O)[nH]2)cc1OC`, for which the growth was 87.9% (inactive).

Take `N/C(=N\C(N)=N\c1nc2ccccc2s1)c1cccc(Br)c1`: the growth was 71.6% (inactive).

Regarding `c1cc2[nH]ncc2cc1-c1nc2ccc3[nH]ncc3c2c2c1CCC2`, the growth was 42.5% (inactive).

As for `O=C(Nc1ccc(Cl)c(Cl)c1)NS(=O)(=O)c1cnccc1Oc1ccc(F)cc1`, the growth was 74.9% (inactive).

For the compound `Cc1ccc(C(=O)NCCCNc2nccc(-n3ccc4cccnc43)n2)cc1`, the growth is 93.4% (inactive).

Consider `CC(C)(C)n1cc(-c2ccnc(NCCCNS(=O)(=O)c3ccccc3)c2)c(-c2cccc(O)c2)n1`, for which the growth is 53.4% (inactive).

For the compound `COc1ccc(C(=O)c2cc(OC)c(OC)c(OC)c2OC)cc1O`, the growth was 86.8% (inactive).

With `C=C1C(=O)O[C@@H]2[C@@H]3O[C@@](C)(CC/C=C(\C)CCC[C@@H]2C)[C@H](O)C[C@@H]13`, the growth was 65.7% (inactive).
